# According to PubChem BioAssay (NCATS):
# Inconclusive results are not listed. A call without a number means that no potency is given here. Calls of active or inactive are those of the source. Calls come from the whole dose curve; as a rule, active = well fitted inhibition curve with a large enough effect; inconclusive = small, poorly fitted or top-dose-only effect; inactive = flat fitted curve, though single readings scatter.
# Test: P-glycoprotein substrates identified in KB-8-5-11 adenocarcinoma cell line, qHTS therapeutic library screen (AID 1346987); note: nearly all actives have a fitted effect of over 65% in size
# Settings: KB-8-5-11 (P-gp overexpressing) viability, CellTiter-Glo, 72 h; series mostly up to 44.5 µM
# Procedure, shortened: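 Luminescence from CellTiter-Glo, read 5 min after addition, quantified survival of KB-8-5-11 (P-gp-overexpressing) cells exposed to compounds for 72 h. AC50 was derived from concentration-response curves.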
# Potency is the fitted concentration of half-maximal effect.
row,SMILES,Potency
1,C=CC(C)(O)CC[C@H]1C(=C)CCC2[C@](C)(C(=O)O)CCC[C@@]21C (stereo partly specified),inactive
2,CC(=O)OC[C@]12[C@H](OC(C)=O)C(=O)[C@@H]3[C@@H](OC(C)=O)[C@@]14O[C@@]3(C)COC(=O)c1cccnc1[C@@H](C)[C@H](C)C(=O)O[C@@H]([C@H](O)[C@@H]2OC(C)=O)[C@]4(C)O,inactive
3,C/C=C/C=C/C=C/C(=O)OC1C=C(C=O)C(O)(C(=O)O)C2(C)CCCC(C)(C)C12 (stereo unspecified),inactive
4,COC(=O)C1=CO[C@@H](O[C@@H]2O[C@H](CO)[C@@H](O)[C@H](O)[C@H]2O)[C@H]2[C@@H]1CC(OC)O[C@@H]2C (stereo partly specified),inactive
5,CC[C@H](CO)Nc1nc(NCc2ccc(-c3ccccn3)cc2)c2ncn(C(C)C)c2n1,231 nM (active)
6,C/C1=C\[C@H]2OC(=O)[C@@H](C)[C@@H]2CC/C(C(=O)O)=C/CC1,inactive
7,O=C(C(c1ccccc1)c1ccccc1)N1CCN(CC(O)COc2cccc3ncccc23)CC1 (stereo unspecified),inactive
8,CC(C)[C@H]1CC[C@@]2(O)COC(=O)[C@H]2[C@@H]1/C=C(\CO)C(=O)O,inactive
9,CC1(C)CC2=C3C=CC4C5(C)CCC(O)C(C)(C)C5CCC4(C)C3(C)CCC2(C)C(O)C1 (stereo unspecified),inactive
10,Cc1cc(C(=O)Nc2cccc(C(=O)Nc3cccc(C(F)(F)F)c3)c2)on1,inactive
11,NCc1c[nH]c(=S)n1[C@@H]1CCc2c(F)cc(F)cc2C1,inactive
